From the supplement of paper PMC13380429

System: Vero E6 infected with SARS-CoV-2
Assay: inhibition of SARS-CoV-2 cytopathic effect; higher = more antiviral protection, active = above 15
Details: 48 h

Measured: inhibition of SARS-CoV-2 cytopathic effect

C[C@@H]1[C@H](O)[C@@H](C)/C=C/C=C/C=C/C=C/C=C/C=C/C=C/[C@H](O[C@@H]2O[C@H](C)[C@@H](O)[C@H](N)[C@@H]2O)C[C@@H]2O[C@](O)(C[C@@H](O)C[C@@H](O)[C@H](O)CC[C@@H](O)C[C@@H](O)CC(=O)O[C@H]1C)C[C@H](O)[C@H]2C(=O)O [amphotericin-b]
inactive: 1 nM -1.34% | 8.33 nM 0.44% | 100 nM -1.99% | 833.33 nM -0.45% | 10000 nM 3.31%

O=C(NCCO)c1cc(C(=O)NCCO)cc(C(=O)NCCO)c1
inactive: 1 nM -0.77% | 8.33 nM -1.01% | 100 nM -1.2% | 833.33 nM -1.25% | 10000 nM 0.61%

CC(=O)O[C@]1(C(C)=O)CC[C@H]2[C@@H]3C=C(Cl)C4=CC(=O)CC[C@]4(C)[C@H]3CC[C@@]21C [chlormadinone-acetate]
inactive: 1 nM -13.3% | 8.33 nM -12.7% | 100 nM -10.2% | 833.33 nM -13.4% | 10000 nM -13%

C[C@H]1[C@H](C)CC[C@]2(C(=O)O)CC[C@]3(C)C(=CC[C@@H]4[C@@]5(C)C[C@@H](O)[C@H](O)C(C)(C)[C@@H]5CC[C@]43C)[C@H]12 [corosolic-acid]
inactive: 1 nM -3.62% | 8.33 nM -0.43% | 100 nM -0.51% | 833.33 nM -4.03% | 10000 nM -1.21%

CC[C@@H]1C(=O)OC[C@@H]1Cc1cncn1C [pilocarpine]
inactive: 1 nM 0.9% | 8.33 nM 1.12% | 100 nM 1.22% | 833.33 nM 3.49% | 10000 nM 3.05%
